Measured values: PubChem BioAssay (NCATS)
Values joined by “and” are separate entries in the source; they are usually repeats but may differ in a detail not shown here. Identical values can stand only once. Records with an inconclusive call do not appear. A number with no mark means an inactive call. Active and inactive are the calls of the source. The call rests on the fitted dose curve; in most records, active means well fitted activation curve with a large enough effect; inconclusive means small, poorly fitted or top-dose-only effect; inactive means no such curve, though single readings can be large or run the other way.

What follows are compounds tested against Cellular tumor antigen p53 (Homo sapiens) (UniProt P04637) (assay: Primary qHTS for small molecule compounds that upregulate eGFP-tagged delta133p53alpha (in N-terminal) cells. (AID 2060322; further: nearly all actives have a fitted effect of over 75% in size;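 on activation: series mostly up to about 56 µM; 0% = DMSO vehicle and 100% = reference activator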)). Details: NCI-H358 eGFP-delta133p53alpha fluorescence, 24 h; activation: stronger effect = higher value.
Cellular tumor antigen p53 (Homo sapiens), sequence (P04637 whole entry, looked up): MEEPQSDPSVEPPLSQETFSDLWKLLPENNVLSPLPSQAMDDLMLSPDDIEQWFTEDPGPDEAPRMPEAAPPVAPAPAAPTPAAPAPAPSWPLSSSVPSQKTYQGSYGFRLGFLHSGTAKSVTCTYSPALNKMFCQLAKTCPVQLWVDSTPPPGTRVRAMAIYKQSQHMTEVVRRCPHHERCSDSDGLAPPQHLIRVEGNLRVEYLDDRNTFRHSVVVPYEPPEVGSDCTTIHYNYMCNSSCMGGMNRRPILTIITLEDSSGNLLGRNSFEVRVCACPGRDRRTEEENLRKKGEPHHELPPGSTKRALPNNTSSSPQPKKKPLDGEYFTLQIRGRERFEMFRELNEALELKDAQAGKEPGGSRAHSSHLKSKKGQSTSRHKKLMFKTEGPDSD
Method in brief: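 NCI-H358 cells pre-induced 24 h with 10 ng/ml doxycycline to express N-terminal eGFP-delta133p53alpha, then dosed 24 h at 37C without doxycycline; fixed, Hoechst-stained, GFP intensity by laser scanning cytometry, normalized to DMSO (0%) and 57.5 uM 5-azacytidine (100%).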
Potency means the concentration at half of the fitted maximal effect.

Row | SMILES | activation | Potency
1 | CN(C)CCN1C(=O)c2ccccc2N(C)c2ccccc21 | 7.34% | –
2 | COc1cc(C)c(C=CC(C)=CC=CC(C)=CC(=O)O)c(C)c1C | 21.4% | –
3 | c1ccc(CC2=NCCN2)cc1 | -3.95% | –
4 | O=C(c1cccc(Br)c1)N1CCC(N2CCCC2)CC1 | -15.6% | –
5 | Nc1ccc(S(=O)(=O)Nc2ccccn2)cc1 | -36.8% and 13.3% | –
6 | O=C(C=Cc1ccc(/C=C/C(=O)Nc2ccc(C3=NCCN3)cc2)cc1)Nc1ccc(C2=NCCN2)cc1 | -8.95% | –
7 | CC=C1C2C=C(C)CC1(N)c1ccc(=O)[nH]c1C2 (stereo not given) | -14.9% | –
8 | CCCCCCCCCCCCCCCCCCOCC(O)CO (stereo not given) | -16.4% | –
9 | CCCCCOc1ccccc1/C(=C\SC)n1ccnc1 | -16.7% | –
10 | CC(=O)OC[C@H]1O[C@@H](n2ncc(=O)[nH]c2=O)[C@H](OC(C)=O)[C@@H]1OC(C)=O | -7.53% | –
11 | CCOc1ccc(Cc2cc([C@@H]3O[C@H](CO)[C@@H](O)[C@H](O)[C@@H]3O)ccc2Cl)cc1 | -1.71% | –
12 | CN(C)C(=O)Nc1ccc(Cl)c(Cl)c1 | 13.4% | –
13 | CC=CC1=C(C(=O)O)N2C(=O)[C@H](NC(=O)[C@H](N)c3ccc(O)cc3)[C@@H]2SC1 | 11.1% | –
14 | CC(=O)OCC(=O)[C@@]12N=C(C)O[C@H]1C[C@H]1[C@@H]3CCC4=CC(=O)C=C[C@]4(C)[C@@H]3[C@@H](O)C[C@@]12C | -1.97% | –
15 | CCCc1c2oc(C(=O)O)cc(=O)c2cc2c(=O)cc(C(=O)O)n(CC)c12 | -10% | –
16 | CC(NC(CCc1ccccc1)C(=O)O)C(=O)N1C(=O)N(C)CC1C(=O)O (stereo not given) | -13.4% | –
17 | CN1[C@@H]2CC[C@H]1CC(OC(=O)C(O)c1ccccc1)C2 (stereo not given in full) | 5.08% | –
18 | CC[C@H](CC[C@@H](C)[C@H]1CC[C@H]2[C@@H]3CC=C4C[C@@H](O)CC[C@]4(C)[C@@H]3CC[C@]12C)C(C)C | -21.3% | –
19 | COC(=O)[C@]12CCC(C)(C)C[C@@H]1[C@@H]1C(=O)C=C3[C@@]4(C)C=C(C#N)C(=O)C(C)(C)[C@@H]4CC[C@@]3(C)[C@]1(C)CC2 | – | 10.9 µM (active)
20 | COc1ccc(C(=O)c2ccccc2O)c(O)c1 | 10.9% | –

Row | SMILES | activation | Potency
21 | CNC(=O)c1ccc(Nc2cc(Nc3ccccc3S(=O)(=O)C(C)C)c3cc[nH]c3n2)nc1 | – | 19.3 µM (active)
22 | CCN1CC(CCN2CCOCC2)C(c2ccccc2)(c2ccccc2)C1=O (stereo not given) | 5.08% | –
23 | CCC(=O)OCC(=O)[C@@]1(OC(=O)CC)[C@@H](C)C[C@@H]2[C@H]3CCC4=CC(=O)C=C[C@]4(C)[C@@]3(F)[C@@H](O)C[C@@]21C | 3.16% | –
24 | CC(C)c1cc2c(c(O)c1O)[C@@]13CCCC(C)(C)[C@@H]1[C@H](OC3=O)C2=O | 0% | –
25 | C=C1C[C@@]2(O)O[C@@]3(C[C@H]2C(C)C)[C@H](C)CC[C@H]13 | 18.1% | –
26 | CC1(C)[C@@H](OC(=O)CCC(=O)O)CC[C@]2(C)[C@H]3C(=O)C=C4[C@@H]5C[C@@](C)(C(=O)O)CC[C@]5(C)CC[C@@]4(C)[C@]3(C)CC[C@@H]12 | 0.565% | –
27 | O=C1NC(=O)C(=Cc2ccc3nccnc3c2)S1 | -3.42% | –
28 | COc1ccc(OC)c(C(O)CNC(=O)CN)c1 (stereo not given) | 8.47% | –
29 | CC(O)CCCCn1c(=O)c2c(ncn2C)n(C)c1=O (stereo not given) | -16.4% | –
30 | COC(=O)c1ccc(O)cc1 | 7.34% | –
31 | C[C@H](N)C(=O)N[C@@H](C)C(=O)NC1[C@H]2CN(c3nc4c(cc3F)c(=O)c(C(=O)O)cn4-c3ccc(F)cc3F)C[C@@H]12 (stereo not given in full) | -33.3% | –
32 | Cc1c[nH]c2ccccc12 | 17.6% | –
33 | Cc1cc(C=c2sc3nc4ccccc4n3c2=O)c(C)n1-c1ccccc1 | -10.2% | –
34 | CC(C)[N+]1(C)[C@@H]2CC[C@H]1CC(OC(=O)C(CO)c1ccccc1)C2 (stereo not given in full) | 33.8% | –
35 | CC(=O)Nc1ncc([N+](=O)[O-])s1 | -1.69% | –
36 | CC1(C)OC2=C(C(=O)c3ccccc3C2=O)[C@H](NCc2ccccc2)[C@H]1O | – | 24.3 µM (active)
37 | COc1ccc(-c2cc(=O)c3c(O)cc(O[C@@H]4O[C@H](CO[C@@H]5O[C@@H](C)[C@H](O)[C@@H](O)[C@@H]5O)[C@@H](O)[C@H](O)[C@@H]4O)cc3o2)cc1O | -19% | –
38 | CC(=O)O[C@]1(C(C)=O)CC[C@@H]2[C@@H]3C[C@H](C)C4=CC(=O)CC[C@]4(C)[C@H]3CC[C@@]21C | 17.1% | –
39 | CCN(CC)CC(=O)Oc1ccc(NC(C)=O)cc1 | -5.08% | –
40 | C[N+](C)(C)CC[N+]1(C)Cc2c(Cl)c(Cl)c(Cl)c(Cl)c2C1 | -1.69% | –
